Laboratory results reported in PubChem BioAssay AID1662 (Broad Institute, 2009).
The campaign covered roughly 300,000 compounds. About 4,000 (1.3%) were called active. Shown is part of a subset that was picked to be rich in actives. A number with no mark means an inactive call.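 The calls were made as follows: active = mean replicate score, as percent of positive control median, at least 50; inconclusive = mean below 50 but one replicate at or above 50; inactive = mean and every replicate below 50.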

Assay: S. pyogenes SKKanGAS growth inhibitors in kanamycin, primary screen, streptokinase expression inhibitor project, SKKanGAS strain, BacTiter-Glo luminescence (AID 1662);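 also: strain carries kanamycin resistance gene driven by streptokinase promoter and grows in 40 µg/ml kanamycin; loss of luminescence reflects streptokinase promoter inhibition or plain growth inhibition; 0% = median of DMSO wells and 100% = positive control at its reference dose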
Details: 6 h, at 7.5 µM, active compounds read high

SMILES	inhibition
CN(C(=O)Nc1ccc(Cl)cc1)n1cnc2ccccc2c1=O	3.63%
Cc1cc(N)n2nc(-c3ccc(C(C)(C)C)cc3)cc2n1	38.2%
Oc1ccc(N=Nc2nccs2)c(O)c1	3.07%
CC(=O)NC(=S)Nc1ccc(NC(=S)NC(=O)c2ccc([N+](=O)[O-])cc2)cc1	60.3% (active)
COc1ccc(C(=O)Nc2ccc(C3(C#N)CCCC3)cc2)cc1OC	0.181%
O=C(Nc1ccc(-c2csc(Nc3cccc(C(F)(F)F)c3)n2)cc1)c1cccc(C(F)(F)F)c1	98.6% (active)
CCN(CC)c1ccc(S(=O)(=O)N2CCCCC2)cc1NC(=O)C1=COCCO1	-12%
COc1ccc(C(=O)NC(=S)N2CCCCC2c2cccnc2)cc1OC (configuration not stated)	5.87%
CC1(C)C2CCC1(CS(=O)(=O)NCCc1c[nH]c3ccccc13)C(=O)C2 (configuration not stated)	-7.05%
CS(=O)(=O)N(Cc1ccccc1Cl)c1ccc(C(=O)NCc2cccnc2)cc1	-5.28%
O=[N+]([O-])c1ccc(O)c(/C=N/Nc2ccccc2[N+](=O)[O-])c1	17.8%
Nc1ccc(S(=O)(=O)Nc2nccc(/C=C/c3ccc(Br)s3)n2)cc1	2.22%
Cc1cc(C)c(NC(=O)C[N+](C)(C)CC(O)COc2cccc3ccccc23)c(C)c1 (configuration not stated)	29%
CCOCCCNC(=O)C(NC(=O)c1ccc(=O)[nH]c1)c1ccc(Cl)cc1 (configuration not stated)	-3.58%
O=C(N/N=C/c1ccc(O)cc1)/C(=C/c1ccc([N+](=O)[O-])cc1)NC(=O)c1ccccc1	-0.983%
CCCN(CCC)c1c([N+](=O)[O-])c(=O)oc2ccccc12	-5.31%
O=C(Nc1cc(C(F)(F)F)ccc1Cl)C(=O)N1CCCCC1	-4.87%
Cc1nnc(SCC(=O)NC2CCCC2)s1	-0.971%
COc1ccc(N2CCN(CCCNC(=O)C3CCN(S(=O)(=O)N4CCOCC4)CC3)CC2)cc1	0.276%
CC(C)(C)NC(=O)c1cccc(NC(=O)Cc2ccc(Br)cc2)c1	0.415%
CCCCCCOc1ccc(OC(=O)c2cccnc2)cc1	-1.41%
Cc1cccc(NC(=O)Nc2nnc(-c3ccccc3)o2)c1	15%
COc1cccc(/C=N/Nc2cc(C)nc(-c3ccccc3O)n2)c1O	64.5% (active)

SMILES	inhibition
O=C(NCC(c1cccs1)N1CCOCC1)c1cc(-c2ccccn2)nc2ccccc12 (configuration not stated)	-7.21%
CC1CCCCN1S(=O)(=O)CCNC(=O)c1ccccc1 (configuration not stated)	-1.35%
Cc1ccc2nc(Nc3ccccc3)cc(C)c2c1	0.508%
CCn1c(SCC(=O)NC2CC2)nnc1-c1ccccn1	0.558%
Nc1c(Cl)cc(-c2csc(N3CCCC3c3nc4cc(Cl)c(Cl)cc4n3CCOCCO)n2)cc1Cl (configuration not stated)	62.1% (active)
Cc1ccc(C(=O)O)cc1NC(=O)c1ccc(Cn2nc(C)c(Cl)c2C)o1	5.19%
Cc1c(C(N)=O)sc2ncn(CCOc3ccccc3)c(=O)c12	2.66%
COc1cc(OC)cc(C(=O)NC(=S)N2CCN(c3ccc(C(F)(F)F)cc3[N+](=O)[O-])CC2)c1	86.6% (active)
CCCC(=O)Nc1nc2ccc(NC(=O)c3c(F)c(F)c(OC)c(F)c3F)cc2s1	71.5% (active)
O=C(Nc1cn(-c2ccccc2)nc1-c1ccccc1)c1ccccc1	-2.24%
O=C(CN1C(=O)NC2(CCCC2)C1=O)NCC1CCCO1 (configuration not stated)	-1.73%
CC(=O)Nc1ccc(Nc2ncnc3c2nnn3Cc2ccccc2Cl)cc1	1.15%
CCC(=O)Nc1ccc(-c2ccc(N3CCCCC3)nn2)cc1	1.15%
O=C(Nc1ccccc1Cl)Nc1cccc2cccnc12	-4.43%
Cc1ccc(-n2[nH]c(C)c(/C=N/NC(=O)c3cccc([N+](=O)[O-])c3)c2=O)cc1C	91.5% (active)
CCOc1[nH]n(-c2ccc(Cl)cc2)c(=O)c1C=Nc1ccc(O)cc1	2.84%
CCOC(=O)C1=C(CCc2ccccc2)NC(=O)NC1c1ccc2ccccc2c1 (configuration not stated)	19.2%
c1ccc(-c2cc3c(NCC4COc5ccccc5O4)ncnc3s2)cc1 (configuration not stated)	74.2% (active)
COc1c(O)cc2oc(-c3ccc(O)c(O)c3)cc(=O)c2c1O	3.54%
CCCc1cc(=O)n2[nH]c(C)c(-c3ccc(Cl)cc3)c2n1	53.5% (active)
CCOc1ccc2nc(Nc3nc4ccc(NC(C)=O)cc4s3)sc2c1	62.6% (active)
NNc1nc2c(Cl)cccc2s1	-7.59%
Cc1[nH]n(-c2ccccc2)c(=O)c1/C=N/NC(=O)c1ccoc1C	-29.8%

SMILES	inhibition
CC(C)Oc1ccc(/C=N/NC(=O)c2nnn(-c3nonc3N)c2CN(C)C2CCCCC2)cc1	18.9%
COc1ccccc1-c1nc(SC)n[nH]1	-1.68%
Cc1cccc(NC(=S)Nc2ccc(Br)cc2)c1	5.45%
Cc1cccn2c(CNCC(C)Oc3cccnc3)c(C(=O)N3CCOCC3)nc12 (configuration not stated)	-4.82%
COc1ccc(Oc2cn[nH]c2-c2ccc(OC)cc2O)cc1	13.6%
CCN1CCN(C(=O)N(Cc2ccc(Cl)cc2)S(=O)(=O)c2ccc(C)cc2)CC1	-0.707%
O=C(COC(=O)c1cccc(Br)c1)Nc1cccc2c1C(=O)c1ccccc1C2=O	-1.24%
CC(C)c1ccc(NC(=S)NNc2ccc(Cl)c(C(=O)O)c2)cc1	5.7%
Cc1ccc(S(=O)(=O)N2CCC(C(=O)OCC(=O)N(C)c3ccccc3)CC2)cc1C	-2.14%
CN1C(=O)/C(=C\c2ccc(-c3ccccc3)o2)SC1=S	7.05%
Cc1ccc(S(=O)(=O)N2CCOCC2)cc1C(=O)Nc1ccccc1N1CCCC1	-4.42%
Cc1ccc(S(=O)(=O)/N=C(\CN2CCOCC2)N2CCOCC2)cc1	2.49%
CC(C)(C)c1cc2cccnc2n1Cc1cccc(F)c1	-3.63%
O=c1[nH]cnc2c1c(-c1ccccc1)cn2-c1ccc(F)cc1	-1.74%
Cc1ccc2sc(NNC(=O)c3ccc4c(c3)OCCO4)nc2c1C	52.7% (active)
CN(C)CCn1c2c(c(SCC(=O)NCc3ccccc3)nc1=O)CCC2	-2.81%
CC(C)(C)c1cc(C(=O)N/N=C/c2ccc([N+](=O)[O-])s2)n[nH]1	51.8% (active)
CCOc1ccc2nc(NC(=O)c3cc([N+](=O)[O-])ccc3N3CCOCC3)sc2c1	50.1% (active)
COC(=O)c1ccc(COc2ccc(/C=C/C(=O)c3ccc(OC)c(CSCC(=O)O)c3)cc2OC)cc1	-12.5%
C=CCn1c(SCC(=O)/C(C#N)=C(\C)N)nc2sc(C)c(C)c2c1=O	58.1% (active)
CC(=O)Nc1ccc(/C=N/NC(=O)c2cccs2)cc1	5.44%
COc1ccc2nc(Nc3nc4ccc(NC(C)=O)cc4s3)sc2c1	54.9% (active)
CCn1c(SCC(=O)Nc2ccc(S(=O)(=O)Nc3onc(C)c3C)cc2)nnc1-c1ccccc1	-0.983%

SMILES	inhibition
O=C(CC1CCCCC1)Nc1c2c(nn1-c1ccc(F)cc1)CS(=O)(=O)C2	-9.45%
NS(=O)(=O)c1ccc(CCNC(=O)CN2C(=O)c3ccccc3S2(=O)=O)cc1	-2.59%
Cc1ccc(C)c(C(C)NC(=O)C2CCCO2)c1 (configuration not stated)	1.89%
CCCCCn1c(SCCC(C)C)nc2c1c(=O)[nH]c(=O)n2C	26.4%
COc1cc(NS(=O)(=O)c2ccc(N/C=C(\C=O)c3nc4cc(Cl)ccc4o3)cc2)nc(OC)n1	22%
CC(=O)Nc1ccc(NC(=S)NC(=O)c2ccc([N+](=O)[O-])c(C)c2)cc1	-0.0689%
O=C(Nc1ccccc1F)c1ccc2c(c1)OCO2	2.8%
CC1(C)S[C@@H]2[C@H](NC(=O)COc3ccccc3)C(=O)N2C1C(=O)OCc1ccccc1 (some centres not stated)	97% (active)
COc1cc2ccccc2cc1C(=O)Nc1nc(C)c(C(C)=O)s1	-5.23%
CCC(=O)c1ccc(OCC(=O)Nc2ccc3nc(C)sc3c2)cc1	-10.4%
COc1ccc(NC(=O)CN2C(=O)CSc3ccc(S(=O)(=O)N4CCC(C)CC4)cc32)cc1	10.8%
CCOC(=O)c1nnn(CC(=O)Nc2cccc(F)c2)c1C(=O)OCC	-0.0535%
CCOc1ccc(-c2n[nH]c(C)c2-c2ccccn2)c(O)c1	-4.57%
C=Cc1ccc(C(=O)N2CCCC(CCC(=O)N3CCN(c4ccccn4)CC3)C2)cc1 (configuration not stated)	4.83%
Cc1[nH]n(-c2cccc(Cl)c2)c(=O)c1/C=N/n1c(C)nc2ccccc2c1=O	79.2% (active)
CCOc1ccccc1NC(=O)C12CC3CC(C1)CC(c1ccc(C)cc1)(C3)C2	20.1%
CCOc1cc(N2CCOCC2)c(OCC)cc1NC(=O)C1=NN(c2cccc(C)c2)C(=O)CC1	54% (active)
CCCNC(=O)C(=O)Nc1cc2c3c(c1)CCC(=O)N3CCC2	-4.99%
COc1ccc(S(=O)(=O)N2CCOC23CCN(S(=O)(=O)c2ccc([N+](=O)[O-])cc2)CC3)cc1	2.41%
c1ccc(NCc2cccc3ccccc23)nc1	22.8%
CC1CCCCN1S(=O)(=O)c1ccc(C(=O)Nc2nnc(-c3cccs3)o2)cc1 (configuration not stated)	99.8% (active)
O=C1OC(OC(=O)c2ccccc2Br)C(N2CCOCC2)=C1Cl (configuration not stated)	35.8%
CCc1nnc(NC(=O)c2cccc(S(=O)(=O)N(C)c3ccc(OC)cc3)c2)s1	4.1%
